# Only some compounds are listed: those with a hit (about 3% of all), similar ones and a draw of the others.
# CHT inh = inhibits the human high affinity choline transporter | Q9GZV3 | CHT-expressing cells, membrane potential dye, choline response; stronger effect = lower value | B-score at 10 µM | hit rate 0.86% among 310,000 | AID 488975;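 active = B-score over 3 SD under the library average, and starting fluorescence ratio not unusually high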;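 also: choline stimulus applied at its EC90 after an EC20 pre-addition; B-score computed on integrated fluorescence ratio after choline addition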
# Target sequence (Q9GZV3 whole entry, looked up): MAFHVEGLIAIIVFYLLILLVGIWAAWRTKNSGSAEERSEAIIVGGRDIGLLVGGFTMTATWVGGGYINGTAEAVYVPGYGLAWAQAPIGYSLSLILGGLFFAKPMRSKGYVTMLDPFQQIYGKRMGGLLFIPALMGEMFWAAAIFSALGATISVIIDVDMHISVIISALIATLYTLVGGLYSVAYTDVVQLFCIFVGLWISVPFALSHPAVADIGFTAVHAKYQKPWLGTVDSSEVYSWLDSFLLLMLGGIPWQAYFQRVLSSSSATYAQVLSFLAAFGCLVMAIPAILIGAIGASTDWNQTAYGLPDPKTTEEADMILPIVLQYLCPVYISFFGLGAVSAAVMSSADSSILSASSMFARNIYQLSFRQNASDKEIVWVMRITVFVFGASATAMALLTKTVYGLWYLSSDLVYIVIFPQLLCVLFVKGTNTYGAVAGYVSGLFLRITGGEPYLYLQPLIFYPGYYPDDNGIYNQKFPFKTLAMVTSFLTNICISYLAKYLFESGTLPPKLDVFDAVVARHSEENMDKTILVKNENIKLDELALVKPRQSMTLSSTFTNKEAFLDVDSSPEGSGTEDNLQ
# SUMO Mot1 rescue = blocks SUMOylation pathway, rescuing yeast Mot1-301 growth | AID 2716 | growth rescue, % at 18.8 µM | hit rate 1% among 320,000 | S. cerevisiae Mot1-301 growth rescue, ATP luminescence, 38.5C; percent above DMSO median, 100 means doubled;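 active = every valid replicate shows activation above 250% relative to neutral control wells; inactive = the rest, any valid replicate at or below 250%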;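 also: OY570 slx delta 5 strain wells were the positive control but not used for scaling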
# NALP3 yeast inh = NALP3 inhibition in yeast | hit rate 0.39% among 330,000 | inhibition, % at 10 µM | Yeast reconstituted NLRP3/ASC/caspase-1, beta-gal luminescence, 24 h | AID 2825;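 active = inhibition of 50% or more; inactive = inhibition below 50%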;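 also: plate controls were induced DMSO wells for no effect and uninduced yeast grown without galactose for full effect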
# Bfl-1 A1 inh = inhibitors of the anti-apoptotic protein A1, read as caspase activation; MEF A1-2A-BIM cells, Caspase-Glo 3/7 luminescence, 3 h; percent of clofoctol response, vehicle zero; hit rate 0.066% among 330,000; AID 2462; caspase activation, % (concentration not given with the values);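 active = over half of replicate activation scores above 10%, or exactly half above 10 with the replicate mean above 10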
# CHT PAM = allosteric activators of human choline transporter CHT | Q9GZV3 | B-score at 10 µM | hit rate 0.49% among 310,000 | CHT-expressing cells, membrane potential dye, choline EC20; stronger effect = higher value; LV-AA mutant CHT in HEK293 cells;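 active = initial fluorescence not abnormally high and integrated response B-score, plate-corrected, over 3 SD above library mean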
# NALP1 inh = blocks the NALP1 inflammasome reconstituted in yeast; S. cerevisiae NALP1/ASC/caspase-1 growth, X-gal OD620, 72 h; inhibition, % at 10 µM; hit rate 0.61% among 280,000; AID 2071; in the data active = inhibition mostly above about 24%, no sharp cut-off; inactive = mostly below about 32%
# CHT inh conf = human CHT inhibition, confirmatory screen; shares compounds with CHT inh; CHT-expressing cells, choline membrane potential dye; LV-to-AA substituted CHT, HEK293 cells; CHT activity remaining % of control (stronger effect = lower value), % at 10 µM; hit rate 70% among 2,400;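 active = choline transporter activity left, mean of duplicates at 10 µM, below buffer-only control mean minus 3 SD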;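 also: depolarization triggered by choline at its EC90 following an EC20 pre-addition; 0% = hemicholinium-3 full block and 100% = buffer-only control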
# HEK293 CHT ctr = CHT inhibitor counter-screen hit in parental HEK293 cells; hit rate 4% among 2,400; membrane potential ratio readout (active if shifted either direction beyond buffer ±3SD; no single direction) at 10 µM; membrane potential dye, choline response; active = decrease or increase beyond buffer ±3SD; shares compounds with CHT inh; AID 493222;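 also: parental cells lack the transporter so any hit is non-specific; ratio is peak minus trough fluorescence over baseline after EC90 choline challenge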
# * = called active by the depositor; i = inactive; nt = no result shown.
SMILES,CHT inh,SUMO Mot1 rescue,NALP3 yeast inh,Bfl-1 A1 inh,CHT PAM,NALP1 inh,CHT inh conf,HEK293 CHT ctr
CC(C)Nc1nc(Cl)nc(N(C#N)CN2C(=O)c3ccccc3C2=O)n1,-6.88*,461.3,2.6,0.3,i,33.1,40.0%*,i
O=C1NC(=O)/C(=C\c2ccc(Br)o2)S1,-5.69*,2.3,-8.5,-0.7,i,7.9,i,i
Cc1ccc(Cl)cc1NC(C#N)c1ccccc1 (configuration not stated),i,32.0,-61.7,0.6,i,nt,nt,nt
COc1ccc(C(=O)OCC(=O)NC(C)CCc2ccccc2)c(OC)c1 (configuration not stated),-5.73*,-7.9,19.2,0.4,i,-4.8,i,i
O=C(NCc1ccccc1)C(c1cccnc1)N(C(=O)c1csnn1)c1ccccc1 (configuration not stated),i,-26.4,-11.2,-0.7,i,13.2,nt,nt
CCCCc1ccc(NC(=O)CSc2nc(=O)n(CCCN3CCOCC3)c3c2CCC3)cc1,-7.94*,536.3*,12.6,-0.2,i,nt,21.3%*,i
CC1CCCCC1NC(=O)C1CCCN(S(=O)(=O)c2ccc(-n3cnnn3)cc2)C1 (configuration not stated),-9.53*,7.2,3.2,0.3,i,-0.5,52.3%*,i
O=C(Nc1ccc(Cc2ccncc2)cc1)c1cc(F)c(F)cc1Cl,-8.54*,12.8,-1.9,-0.3,i,21.9,i,i
COCCCn1cnnc1SC(C)C(=O)Nc1ccc(S(=O)(=O)N2CCOCC2)cc1 (configuration not stated),nt,-14.9,3.7,0.8,nt,nt,nt,nt
O=c1[nH]nc(-c2ccccc2)c2ccccc12,i,-7.5,4.8,-0.2,i,24.4,nt,nt
Nc1cc(S(=O)(=O)N2CCCCC2)ccc1Oc1ccc(Cl)cc1,-9.43*,nt,-6.7,1.0,i,3.0,i,i
O=[N+]([O-])c1ccc(N/N=C/c2ccccc2O)cc1,i,60.2,-5.2,-1.0,i,-21.3,nt,nt
NC(=O)COC(=O)c1ccc(Cl)c(S(=O)(=O)N2CCN(c3ccc(F)cc3)CC2)c1,-7.11*,9.9,16.7,1.1,i,-3.7,59.4%*,i
COc1ccc(C(C(=O)NC2CCCCC2)N(C(=O)c2cccs2)c2ccc3c(c2)OCO3)cc1 (configuration not stated),i,28.7,4.8,0.1,i,1.9,nt,nt
Cc1nn(C(C)C(=O)NC(C)CCc2ccccc2)c(=O)c2cc3occc3n12 (configuration not stated),-6.92*,3.1,10.8,2.0,i,-4.3,54.7%*,i
Cc1ccc(C(=O)NNC(=O)CSc2nnc(C3CC3)n2C)cc1,i,8.8,11.3,0.9,i,4.7,nt,nt
CCN1CCCC1CNC(=O)c1ccc2c(c1)N(Cc1cccc(Cl)c1)C(=O)c1ccccc1S2(=O)=O (configuration not stated),-11.7*,-11.7,6.6,0.4,i,1.4,27.5%*,i
Cc1ccccc1Nc1c(-c2ccncc2)nc2ccc(Br)cn12,-6.92*,0.3,14.9,0.0,i,-41.5,50.8%*,i
O=C(O)c1cccc(-n2nc(-c3ccc(Cl)c([N+](=O)[O-])c3)c3ccccc3c2=O)c1,i,6.5,11.1,1.2,i,-14.9,nt,nt
CC1CCCN(CCCNC(=O)c2ccc3c(c2)N(Cc2ccccc2F)C(=O)c2ccccc2S3(=O)=O)C1 (configuration not stated),-7.12*,-4.3,9.4,0.6,i,24.3,34.6%*,i
CCc1c(C)[nH]c2ccccc2c1=O,-5.22*,4.0,6.6,0.9,i,-10.9,62.8%*,i
